50 compounds from PubChem BioAssay AID1851 (National Center for Advancing Translational Sciences (NCATS), 2009) can be followed below.

The whole screen tested about 16,000 compounds, of which about 2,600 (16%) were called active. Inconclusive results (about 20%) are left out. Not all results are given here. Values without a mark were called inactive. The call rests on the fitted dose curve; in most records, active means well fitted curve in the direction sought with a large enough effect; inconclusive means small, poorly fitted or top-dose-only effect, or effect the other way; inactive means no such curve, though single readings can be large or run the other way.
On the % scale 0 is the no-effect control and ±100 the full control effect.

Chain of Cytochrome P450 2D6 (Homo sapiens) (P10635 whole entry, looked up): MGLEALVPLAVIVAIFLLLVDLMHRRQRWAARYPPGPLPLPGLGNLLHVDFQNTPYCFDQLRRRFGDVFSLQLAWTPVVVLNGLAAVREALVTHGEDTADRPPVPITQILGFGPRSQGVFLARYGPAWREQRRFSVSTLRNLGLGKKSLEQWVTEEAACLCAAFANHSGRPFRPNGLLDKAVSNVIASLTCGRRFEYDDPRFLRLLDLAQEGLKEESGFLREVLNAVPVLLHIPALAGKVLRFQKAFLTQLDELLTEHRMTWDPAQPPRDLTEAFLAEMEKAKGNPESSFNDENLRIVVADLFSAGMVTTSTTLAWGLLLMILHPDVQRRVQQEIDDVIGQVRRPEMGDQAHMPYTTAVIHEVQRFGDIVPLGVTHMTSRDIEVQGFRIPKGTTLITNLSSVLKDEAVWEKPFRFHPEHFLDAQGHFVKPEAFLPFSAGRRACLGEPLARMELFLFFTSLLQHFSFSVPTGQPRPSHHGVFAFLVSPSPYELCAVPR

The assay concerns the target Cytochrome P450 2D6 (Homo sapiens) (UniProt P10635). The experiment in a line: Cytochrome panel assay with activity outcomes. To be noted: recombinant CYP, pro-luciferin dealkylation, luminescence, p450-cyp2d6; series mostly up to 57.1 µM.
In the case of `CCCCCSc1nnc(C)c(=O)[nH]1`, the AC50 entry is “inactive”.

In the case of `O=C(O)c1cc(-c2ccncc2)nc2ccccc12`, the activity, negative = inhibition is 8.68% [at 11.4 µM]. With `O=C(O)c1cccc(OCCO)c1`, the activity, negative = inhibition is 5.58% [at 11.4 µM].

With `O=C1O[C@@H]([C@H](O)[C@H](O)[C@H](O)CO)[C@@H](O)[C@@H]1O`, the activity, negative = inhibition was 7.22% [at 11.4 µM]. On to `CC(=O)N(C)c1nnc(-c2cnccn2)s1`, for which the AC50 entry was “inactive”. On the same count and under the same terms, the figure for `Fc1ccc(SCCc2ccncc2)cc1` is 5.01 µM (active); for `Nc1ccccc1S[C@@H](C[N+](=O)[O-])c1ccc2c(c1)OCO2` it is 3.98 µM (active); for `Cc1ccc(C(OC(=O)c2ccco2)C(=O)NC2CCCCC2)cc1` (stereo not given) it is “inactive”. Same read-out and setting: the entry for `CC(=O)NCCNc1ncnc2ccc(-c3ccccc3C#N)cc12` is “inactive”; for `N[C@]1(C(=O)O)CCc2cc(P(=O)(O)O)ccc21` it is “inactive”. Still for that read-out and setting: the entry for `CC(=O)c1cccc(NC(=O)CCC2CCCC2)c1` is “inactive”.

Take `COCCCNC(=O)C1C2C=CC3(CN(Cc4ccc(C)cc4)C(=O)C13)O2` (stereo not given): the AC50 entry is “inactive”. As for `C[C@@]1(C(NC(=O)Cc2ccc(C(F)(F)F)cc2)c2ccc(-c3ccccc3)cc2)C[C@H]1C1CCCCC1` (stereo not given in full), the AC50 entry is “inactive”. Still for that read-out and setting: the figure for `COc1ccccc1CNc1nc(-c2ccccc2CN(C)C)nc2ccccc12` is 10 µM (active). Turning to `Cc1cc(N)n(-c2ccc3ccccc3c2)n1`, the AC50 result is “inactive”. For `Cc1c(C(=O)O)nc(/C=C\C(=O)O)[nH]c1=O`, the activity, negative = inhibition was 6.81% [at 11.4 µM]. Turning to `FC(F)(F)c1ccccc1-c1ccc2ncnc(N3CCOCC3)c2c1`, the AC50 entry is “inactive”. Same read-out and setting: the entry for `CCOc1ccccc1NC(=O)CCC(=O)O` is “inactive”.

With `CC(C)CN=C(N)N=C(N)N`, the activity, negative = inhibition was 7.41% [at 11.4 µM]. On to `Cn1c(=O)n(C)c2cc(S(=O)(=O)O)ccc21`, for which the AC50 result was “inactive”. The same measure, in the same setting: the entry for `Cn1c(=O)c(CCc2ccccc2)nc2cnc(Nc3ccccc3)nc21` is “inactive”.

Consider `CSc1ccc(CNc2ccc(C)c(C)c2)cc1`, for which the AC50 is 11.2 µM (active). For `Cc1ccccc1OCC(O)Cn1c2ccccc2c2ccccc21` (stereo not given), the AC50 was 0.891 µM (active).

As for `O=C(O)/C=C\[C@H](O)c1ccc(Cl)cc1`, the AC50 entry was “inactive”. Regarding `CCOC(=O)CSc1ncc(OC)c(Sc2ccc(Cl)cc2)n1`, the AC50 entry is “inactive”. As to `c1ccc(Cc2nnc(Sc3ccccc3)c3ccccc23)cc1`, the AC50 result is “inactive”. On the same count and under the same terms, the entry for `CCNC(=S)NNC(=O)c1cc(C2CC2)nc2ccccc12` is “inactive”. `Cc1cc(Oc2ccccc2)nc(-c2ccccc2)n1`: the AC50 entry was “inactive”.

On to `CCCOc1ccccc1C1CC(=O)NC(C)=C1C(=O)OCC(C)C` (stereo not given), for which the AC50 result was “inactive”. On the same count and under the same terms, the entry for `O=C(Nc1nnc(SCc2ccc(Cl)cc2)s1)c1ccco1` is “inactive”; for `CSc1nc(-c2ccccc2)nn1C(=O)c1ccccc1` it is “inactive”; for `COCCNc1ncnc2ccc(-c3ccccc3CN(C)C)cc12` it is 15.8 µM (active). Regarding `COc1ccc2[nH]cc(CCNc3ncncc3-c3ccccc3C(F)(F)F)c2c1`, the AC50 is 2 µM (active). Same read-out and setting: the entry for `O=c1c(-c2cc(F)cc(F)c2)nc2cnc(N3CCNCC3)nc2n1Cc1cccs1` is “inactive”; for `Cc1cccc(CNc2ccnc(-c3ccccc3Cl)n2)c1` it is 15.8 µM (active). As to `CC(=O)c1ccc(N2CCC(c3cc(-c4ccc(Cl)cc4Cl)n[nH]3)CC2)c([N+](=O)[O-])c1`, the AC50 entry was “inactive”. Turning to `Cc1nc(SCC(=O)Nc2ccc3c(c2)OCCO3)c2oc3ccccc3c2n1`, the AC50 entry was “inactive”. Same read-out and setting: the entry for `O=C(O)c1sc2cc(C(F)(F)F)cnc2c1-c1ccccc1` is “inactive”.

As for `CC(/C=N/n1c(-c2cccnc2)n[nH]c1=S)=C\c1ccccc1`, the AC50 was 7.08 µM (active). For the compound `COc1cccc(=O)c2c(C)n(-c3cc(C)cc(C)c3)c(C)c12`, the AC50 result is “inactive”. Still for that read-out and setting: as for `Clc1ccccc1CSc1nnc(/C=C/c2ccccc2)o1`, the entry is “inactive”. Still for that read-out and setting: the entry for `O=C(c1ccco1)N1CCC2(CC1)CN(c1ccccc1)C2` is “inactive”; for `Clc1ccc(SCc2cc(-c3ccccc3)no2)cc1` it is “inactive”.

As for `CCOC(=O)CN(C(=O)CCC(=O)Nc1cc(C)on1)C(C(=O)NC1CCCC1)c1cccnc1` (stereo not given), the AC50 result was “inactive”. As for `CO[C@@H]1COC(=O)CC=C[C@@H](C)[C@@H]2C=C[C@@H](O)[C@@H](COC(=O)C/C=C\[C@H]1C)O2`, the activity, negative = inhibition is 20% [at 11.4 µM].

With `CS(=O)(=O)N1CCC2(CCCN(c3ccncc3)C2)CC1`, the AC50 result was “inactive”. Consider `COc1cccc(Nc2ncc3nc(-c4cccs4)c(=O)n(-c4ccccc4)c3n2)c1`, for which the AC50 entry was “inactive”.

As for `CCOC(=O)N/N=C1/C[C@@H](O)[C@@H](O)[C@@H]2[C@@H]3C(=O)N(c4cccc(Oc5ccccc5)c4)C(=O)[C@H]3CC[C@H]12`, the activity, negative = inhibition is 2.57% [at 11.4 µM].

On to `COc1ccc(-n2c(=O)c(-c3cccs3)nc3cnc(N4CCN(C)CC4)nc32)cc1`, for which the AC50 entry is “inactive”. Same read-out and setting: as for `O=C(NC12CC3CC(CC(C3)C1)C2)N1CCN(c2nc(-c3ccccc3)cs2)CC1`, the entry is “inactive”.

One may read the AC50 as the concentration giving half of the maximal activity seen.
